Our source for the cell viability values is the supplement of paper PMC12669797.

For one assay, the system named is ES2. As to the kind of experiment: cell viability relative to DMSO control (MTS) (fraction of DMSO control); higher = more viable cells / less growth inhibition. Conditions: 10 µM; 48 h. Put shortly:
(§1)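 After 24 h of growth in 96-well plates at 5000 cells per well, TOV-21G and ES2 clear cell carcinoma cells were treated for 48 h with a 367-compound […] library at 10 µM final concentration. Cell viability was measured by MTS assay and expressed relative to vehicle control wells as a fraction.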

In another assay the test system is TOV-21G. Described as above. Conditions: 10 µM; 48 h. Put shortly:
as §1

On to `C[C@]1(c2nc3c(C(N)=O)cccc3[nH]2)CCCN1` [ABT-888 (Veliparib)], for which the cell viability in the assay on ES2 came to 0.897; in the assay with TOV-21G, 0.892.
Take `O=C(Nc1cccc2cccnc12)c1ccc(N2C(=O)[C@@H]3[C@H](C2=O)[C@@H]2C=C[C@H]3C2)cc1` [IWR-1-endo]: the cell viability worked out at 0.998 in the assay on ES2 and 0.582 in the assay with TOV-21G.
Regarding `Nc1ncn([C@H]2C[C@H](O)[C@@H](CO)O2)c(=O)n1` [Decitabine], the cell viability with ES2 amounted to 0.757; in the assay on TOV-21G, 1.11.
Regarding `COc1ccc(C2=N[C@@H](c3ccc(Cl)cc3)[C@@H](c3ccc(Cl)cc3)N2C(=O)N2CCNC(=O)C2)c(OC(C)C)c1` [Nutlin-3], the values for the cell viability in the assay on ES2 and in the assay with TOV-21G were 0.825 and 0.413, respectively.
For the compound `O=Nc1c(-c2c(O)[nH]c3ccccc23)[nH]c2ccccc12` [indirubin-3'-monoxime], the cell viability with ES2 is 0.696; in the assay with TOV-21G it was 0.491.
On to `CCCC[C@@H](C)/C=C(C)/C=C(\C)C(=O)NC1=C[C@@](O)(/C=C/C=C/C=C/C(=O)NC2=C(O)CCC2=O)[C@@H]2O[C@@H]2C1=O` [Manumycin A], for which the results for the cell viability with ES2 and with TOV-21G were 1.06 and 1.61, respectively.
For `O=C(NCc1ccccc1)c1csc(Nc2ccncn2)n1` [Thiazovivin], the cell viability came out at 0.941 in the assay with ES2 and 1.04 in the assay on TOV-21G.
The matching figures for `O=c1c(-c2ccc(O)cc2)coc2cc(O)cc(O)c12` [Genistein]: 1.31 and 0.988.
On to `C/C=C/C/C=C/CCC(=O)[C@H]1O[C@H]1C(N)=O` [Cerulenin], for which the cell viability in the assay with ES2 stood at 1.4; in the assay on TOV-21G, 1.03.
With `O=C1NC(=O)c2c1c1c3ccccc3[nH]c1n1cncc21` [isogranulatimide], the figures for the cell viability in the assay on ES2 and with TOV-21G were 1.12 and 1.47, respectively.
On to `NS(=O)(=O)c1ccc(Nc2nc(OCC3CCCCC3)c3[nH]cnc3n2)cc1`, for which the cell viability in the assay with ES2 was 0.699; in the assay with TOV-21G, 0.784.
The corresponding values for `CCCCCCCCCCCCCCOc1ccc(C(=O)O)o1` are 1.21 and 0.947.
